# Bioassay records deposited in PubChem BioAssay by several laboratories.
# Rv3671c inh = inhibits the M. tuberculosis serine protease Rv3671c; P9WHR9; inhibition, % at 5.96 µM; actives 0.048% (n = 320,000); AID 2606; in the data active = inhibition above about 38%;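 also: extracellular domain of Rv3671c used as enzyme; 0% = enzyme with DMSO and 100% = no enzyme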
# Mtb UGM inh = Mtb UDP-galactopyranose mutase inhibition; actives 0.06% (n = 320,000); P9WIQ1; inhibition, % at 10 µM; purified UGM, fluorescence polarization probe displacement; AID 504406; in the data active = inhibition above about 10%, passing the limit was not always enough
# Target sequence (P9WIQ1 whole entry, looked up): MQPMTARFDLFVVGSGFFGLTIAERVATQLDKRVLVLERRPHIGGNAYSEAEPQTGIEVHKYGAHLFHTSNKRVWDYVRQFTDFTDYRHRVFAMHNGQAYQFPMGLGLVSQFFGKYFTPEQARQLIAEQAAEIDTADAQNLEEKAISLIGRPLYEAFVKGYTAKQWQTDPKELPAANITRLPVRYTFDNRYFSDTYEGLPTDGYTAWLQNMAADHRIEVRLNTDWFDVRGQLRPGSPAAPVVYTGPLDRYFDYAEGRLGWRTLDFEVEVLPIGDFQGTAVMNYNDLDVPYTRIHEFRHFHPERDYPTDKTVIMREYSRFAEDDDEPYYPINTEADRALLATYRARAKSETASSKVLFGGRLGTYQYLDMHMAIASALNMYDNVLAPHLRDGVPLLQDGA
# GDH-TPI inh = inhibits GDH-TPI coupling enzymes, artifact for Mtb FBA screen | AID 588335 | GDH-TPI coupled enzyme counterscreen, NADH absorbance | inhibition, % at 4.8 µM | actives 1.2% (n = 360,000); in the data active = inhibition above about 30%;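 also: 0% = DMSO wells and 100% = wells lacking the enzyme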
# FBA Mtb inh = Mtb fructose-bisphosphate aldolase inhibition; inhibition, % at 1 µM; P9WQA3; purified M. tuberculosis FBA, fluorescence read-out; actives 2.3% (n = 360,000); AID 588726; in the data active = inhibition above about 27%;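 also: 0% = vehicle and 100% = reference inhibitor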
# * marks the source's active call; other numbers are inactive results; x = no result given; + = active, no number. Only some compounds are listed: those with a hit (about 3.5% of all), similar ones and a draw of the others.
SMILES,Rv3671c inh,Mtb UGM inh,GDH-TPI inh,FBA Mtb inh
CCN(CC)c1ccc(/C=N/n2c(C)cc(C)cc2=O)cc1,-9.4,2.5,33.0*,-1.8
O=C(Nc1nc2ccccc2n1Cc1ccc(Cl)cc1)c1ccco1,1.2,0.8,21.7,2.6
O=C(NC1CC1)c1cc2c(s1)-c1ccccc1OC2,-2.9,1.0,23.2,+
Cc1ccc(C(=O)NNC(=O)CSc2nnc(C(C)C)n2C)cc1,0.1,-0.8,3.0,0.0
O=C(OCC(=O)N1CCOCC1)c1ccccc1O,0.5,0.3,-5.2,0.5
CCOC(=O)c1oc2nc(CC(C)C)c3c(c2c1N)CCCC3,-1.4,-1.2,0.0,137.1*
CCN(CC)S(=O)(=O)c1ccc(N/N=C(\C)c2cccnc2)nc1,7.8,1.2,35.0*,0.8
O=C(NNc1nc2ccccc2s1)c1ccccc1F,4.3,1.3,10.0,0.1
COC(=O)c1sc(NC(=O)c2ccco2)c(C#N)c1C,3.9,-1.3,0.5,2.1
O=C(OCc1nnc(-c2ccc(Cl)cc2)o1)c1ccc(O)cc1,2.4,-2.1,0.0,-0.1
CC1(C)CC2CC(C)(CN2C(=O)COC(=O)c2cncc(Br)c2)C1 (centres undefined),-2.1,-1.4,5.6,-2.3
Cc1cccc2sc(NC(=O)c3ccc(NS(=O)(=O)c4cccs4)cc3)nc12,-156.1,-0.4,32.3*,8.4
CCC1S/C(=N/N=C/c2ccco2)N(Cc2ccccc2C)C1=O (centres undefined),0.1,-2.0,12.4,-1.0
O=C(O)/C=C/c1cn(-c2ccccc2)nc1-c1ccccc1,-8.6,-0.6,2.9,-3.0
O=c1[nH]c(NCCO)nc2c1C1(CCCC1)Cc1ccccc1-2,-0.9,3.9,8.9,112.5*
COc1ccc(CN(C(=O)CSc2nnc(-c3ccccc3C)o2)c2ccc(F)cc2)cc1,-11.2,2.3,-15.5,+
O=C(CSc1nc2nn(-c3ccccc3)c(=O)c-2c2n1CCCCC2)c1ccc(O)c(O)c1,-3.8,2.7,0.4,10.8
CN(/C=C/C(=O)C(F)(F)F)Cc1ccccc1,-6.1,-0.7,32.4*,-1.1
CC(=O)NCCn1c(SCC(=O)c2ccccc2)nc2ccccc2c1=O,-0.2,0.6,32.7*,-0.2
CCOC(=O)c1c(C)[nH]c(C)c1S(=O)(=O)N(C)CC(=O)Nc1ccccc1F,10.2,-0.1,8.6,6.4
CC(C)n1c(=O)c2ccccc2n1Cc1cn(-c2ccccc2)nn1,x,x,x,120.3*
O=C(NC(CO)(CO)CO)c1coc(=O)c(Br)c1,-5.0,-0.6,44.4*,5.2
CC1CN(c2oc(-c3ccccc3Cl)nc2C#N)CC(C)O1 (centres undefined),4.6,4.0,-1.7,5.5
CC1(C)CC(=O)c2cc(OCC(=O)N3CCN(Cc4ccccc4)CC3)ccc2O1,16.7,0.7,4.3,7.3
CC(C)c1ccc(/C=N/Nc2ccc(C(=O)O)cc2)cc1,3.3,3.8,31.0*,-1.4
SMILES,Rv3671c inh,Mtb UGM inh,GDH-TPI inh,FBA Mtb inh
CCOC(=O)/C(=C/c1c(C)n(C)c2ccc([N+](=O)[O-])cc12)C(C)=O,-1.3,0.1,31.5*,-8.2
CCCCC(CC)CNC(=O)C(=O)c1ccccc1NC(C)=O (centres undefined),7.8,-2.2,3.2,0.8
O=C(CSc1nc2ccccc2o1)N/N=C/c1ccc(O)c(O)c1,3.2,0.2,54.4*,2.9
CC(=O)c1ccc(NC(=O)NNS(=O)(=O)c2ccc([N+](=O)[O-])cc2)cc1,9.3,0.1,10.4,-0.4
O=C1NC(=O)/C(=C/c2cccc3ccccc23)S1,-22.0,1.2,37.1*,0.5
CCn1c(SCC(=O)N/N=C/c2c[nH]c3ccccc23)nnc1-c1ccc(C(C)(C)C)cc1,7.4,1.2,20.8,-3.8
CC(C)N(C(=O)[C@H]1C[C@H](CC(=O)NCCC2=CCCCC2)C(=O)N2CCc3c([nH]c4ccc(Cl)cc34)[C@]12C)C(C)C,x,x,9.4,4.4
CC(=O)N1N=C(c2ccccc2)CC1c1cccs1 (centres undefined),x,-0.2,5.2,8.9
O=C(c1cc2ccccn2n1)N1CCN(Cc2ccccc2)CC1,1.6,-1.5,7.3,4.7
CCCC(=O)c1cc2ccccc2oc1=O,-6.9,1.6,0.0,0.9
CCc1ccc2c(CN3CCN(Cc4ccccc4)CC3)cc(=O)oc2c1,-1.2,0.5,5.0,2.0
Cc1cc2oc(=O)cc(CN(C)Cc3cccc(F)c3)c2cc1C,-9.3,-0.2,4.4,-8.6
O=C(NCCC1=CCCCC1)c1coc(=O)c(Br)c1,-7.5,1.7,39.0*,14.3
COc1ccc(CCn2c(=N)c(S(=O)(=O)c3ccc(C)cc3)cc3c(=O)n4ccccc4nc32)cc1,0.6,20.8*,6.0,5.9
COc1cccc(NC(=O)c2oc3ccccc3c2NC(=O)c2ccc3c(c2)OCO3)c1,-139.6,1.7,35.7*,1.6
COc1nc(N(C)C)nc(N(C#N)S(=O)(=O)c2ccc(C)cc2)n1,2.6,1.3,4.1,1.7
CCCn1nnnc1NCc1ccc(C(C)C)cc1,-1.9,0.3,1.4,0.5
COc1ccc(/C=N/Nc2ccc(C(=O)O)cc2)cc1Br,-9.3,0.7,23.6,2.4
CCCCn1c(=O)cc(C)n(-c2ccccc2)c1=O,-1.6,-0.3,-3.7,0.3
Cc1ccc(C(C)C)cc1NC(=O)Nc1ccc([N+](=O)[O-])cc1,-99.9,-0.6,21.4,-2.2
CCOc1ccc(C2/C(=C(\O)c3ccc4c(c3)OCCO4)C(=O)C(=O)N2CCN2CCOCC2)cc1OC (centres undefined),x,0.3,34.0*,0.3
Cn1nnnc1SCc1cn2cccnc2n1,0.7,-0.9,-6.0,122.2*
Cc1cccc(-c2cccc3nccn23)c1,x,x,8.4,+
CCCCNCCS(=O)(=O)NCc1ccc(OC)cc1,x,x,-5.2,-1.0
O=C(O)CCc1ccc(-c2ccccc2)n1Cc1ccco1,7.7,-1.3,18.7,11.9
SMILES,Rv3671c inh,Mtb UGM inh,GDH-TPI inh,FBA Mtb inh
COC(=O)c1ccc(/C=N/NC(=S)NC(C)C)cc1,8.7,2.0,48.0*,-3.1
Cc1ccc2nc(-c3ccccc3N)[nH]c2c1,-0.1,-0.5,6.3,+
COc1ccc(N=Cc2c(O)n(-c3cccc(C)n3)c(=O)c3ccccc23)c(OC)c1,3.0,19.6*,20.0,0.7
O=S(=O)(Nc1ccc(S(=O)(=O)Nc2ncccn2)cc1)c1ccccc1,-4.7,1.3,-8.6,2.0
O=C(OCN1C(=O)c2ccccc2C1=O)c1cc(S(=O)(=O)N2CCOCC2)ccc1F,x,x,6.0,1.6
CC(C)Oc1ccc(C(=O)N/N=C/c2ccc(-c3ccc(S(=O)(=O)Nc4ncccn4)cc3)o2)cc1,-2.3,2.0,49.5*,30.9*
CCc1cc(=O)oc2c3c(cc(OCC(=O)NCc4ccco4)c12)OC(C)(C)CC3,-6.7,0.3,22.6,154.4*
CCN1CCN(CCNC(=O)CCCn2nc(C)c3c(C)n(-c4ccc(C)cc4)nc3c2=O)CC1,-0.9,-1.1,7.6,2.4
CCOc1ccc(C(=O)NC(C(=O)N2CCC2)C(C)C)cc1 (centres undefined),x,x,-1.4,-0.7
Nc1nn2cc(-c3ccc(Br)cc3)nc2c2ccccc12,-23.3,4.4,7.6,145.7*
